# Paper PMC4336329 (PLoS ONE, 2015)
# Hit rate of the full screen: of about 310,000 compounds, about 14,000 (4.5%) showed an effect of 50% or more. The effect is printed as a negative number. The sample as a whole holds a higher share of strong results than the screen did.
# Molecular target: human ether-à-go-go-related gene (hERG) potassium channel (human, UniProt Q12809)
# Assay: primary screen, population patch clamp on CHO cells stably expressing hERG; higher = less effect of the substance
# 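Further: peak tail current of the secondary pulse compared with the same well before compound.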
# human ether-à-go-go-related gene (hERG) potassium channel, sequence (Q12809 whole entry, looked up): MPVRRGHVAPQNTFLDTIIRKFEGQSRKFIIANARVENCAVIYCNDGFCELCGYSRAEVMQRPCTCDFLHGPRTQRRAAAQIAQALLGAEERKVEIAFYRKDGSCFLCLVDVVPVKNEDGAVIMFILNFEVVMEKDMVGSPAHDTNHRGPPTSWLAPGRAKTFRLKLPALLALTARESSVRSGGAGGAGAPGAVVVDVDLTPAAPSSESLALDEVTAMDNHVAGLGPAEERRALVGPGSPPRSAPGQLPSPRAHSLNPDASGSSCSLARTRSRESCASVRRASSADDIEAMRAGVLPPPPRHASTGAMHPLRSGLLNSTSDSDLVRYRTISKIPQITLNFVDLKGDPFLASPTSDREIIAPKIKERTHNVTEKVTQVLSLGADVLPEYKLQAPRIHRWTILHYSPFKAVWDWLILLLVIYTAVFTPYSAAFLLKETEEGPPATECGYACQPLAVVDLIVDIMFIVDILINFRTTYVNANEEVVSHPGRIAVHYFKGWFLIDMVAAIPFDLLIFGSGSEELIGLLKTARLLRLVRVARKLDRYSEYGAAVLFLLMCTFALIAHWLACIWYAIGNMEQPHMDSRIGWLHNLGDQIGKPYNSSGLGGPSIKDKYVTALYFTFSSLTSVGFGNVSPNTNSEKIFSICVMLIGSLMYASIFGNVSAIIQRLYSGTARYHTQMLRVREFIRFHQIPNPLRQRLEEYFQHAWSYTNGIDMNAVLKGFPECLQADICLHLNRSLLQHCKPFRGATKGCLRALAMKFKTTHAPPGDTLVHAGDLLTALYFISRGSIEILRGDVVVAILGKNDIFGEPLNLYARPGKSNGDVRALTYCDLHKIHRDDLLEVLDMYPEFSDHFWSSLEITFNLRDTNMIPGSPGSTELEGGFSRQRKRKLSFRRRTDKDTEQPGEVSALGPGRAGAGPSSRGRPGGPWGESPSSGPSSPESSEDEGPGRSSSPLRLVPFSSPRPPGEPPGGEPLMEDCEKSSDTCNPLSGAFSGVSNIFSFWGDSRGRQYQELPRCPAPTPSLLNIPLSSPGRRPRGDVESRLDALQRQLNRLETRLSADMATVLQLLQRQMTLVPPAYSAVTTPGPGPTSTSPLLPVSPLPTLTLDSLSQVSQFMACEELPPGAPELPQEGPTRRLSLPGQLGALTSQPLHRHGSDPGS
row,Structure (SMILES),"hERG current change (%, negative = inhibition) at 10uM [%]"
1,O=C(NCCOc1ccccc1F)c1ccc2c(=O)n3c(nc2c1)CCC3,-20.8
2,COc1ccc(Oc2ccc(C(F)(F)F)cc2NC(=O)c2ccc(OC)cc2)cc1,12.5
3,COc1ccc(C2=NOC(Cn3nc(C(=O)NCc4ccc(OC(F)(F)F)cc4)cc3-c3ccccc3)C2)cc1 (stereo not shown),-3.95
4,COc1cc(OC)nc(NC(=S)NC(=O)c2ccccc2)n1,23.1
5,CC(NC(=O)CCCn1cc([N+](=O)[O-])cn1)c1ccccc1 (stereo not shown),-3.6
6,O=C(c1ccc(N2CCN(C(=O)c3ccc(F)c(F)c3)CC2)cc1)c1cccc(F)c1,-16.7
7,Cc1ccc2nc(N3CCN(C=O)CC3)nc(-c3ccccc3)c2c1,-56
8,CC1(c2ccccc2)NC(=O)N(CC(=O)N2CCN(S(=O)(=O)c3cccc([N+](=O)[O-])c3)CC2)C1=O (stereo not shown),5.57
9,CN1CCN(C(=O)C2=C[C@@H](c3coc4ccccc4c3=O)C[C@@H](OCCCCO)O2)CC1,0.749
10,O=C(c1ccco1)N1CCc2ccccc21,-3.68
11,CC(=O)c1ccc(S(=O)(=O)Nc2cc3c(cc2C(C)=O)OCO3)cc1,21.2
12,COc1ccccc1N(C)S(=O)(=O)c1ccc(C(=O)NCc2ccc3c(c2)OCO3)cc1,4.2
13,CC(C)CN(C(=O)COC(=O)C1CC1)c1c(N)n(Cc2ccccc2)c(=O)[nH]c1=O,13
14,COc1ccc(/C=C/C(=O)c2ccc(O)cc2)cc1CN1CCOCC1,-11.3
15,Cc1ccccc1C(=O)N1CCN(c2ncnc3c2cnn3-c2ccccc2)CC1,-9.76
16,N=c1c(S(=O)(=O)c2ccc(Br)cc2)cc2c(=O)n3ccccc3nc2n1C1CCCC1,9.15
17,CCOc1ccc(S(=O)(=O)N2CCCCC2)cc1NC(=O)Cc1ccsc1,2.15
18,O=C(NC(=O)c1ccc(F)cc1)Nc1nc(-c2cccs2)cc(C(F)(F)F)n1,12.2
19,O=C(c1ccsc1)N1CCCC(N2CCN(c3cccc(Cl)c3)CC2)C1 (stereo not shown),-47.1
20,O=C(NCc1ccncc1)c1cn(-c2ccccc2)nc1-c1cccnc1,-62
21,Cc1ccc(C)c(S(=O)(=O)N2CCCC2CNC(=O)C(=O)NCCc2ccco2)c1 (stereo not shown),-21.2

row,Structure (SMILES),"hERG current change (%, negative = inhibition) at 10uM [%]"
1,Cc1ccc2c(CSc3nnnn3C)cc(=O)oc2c1,-42.4
2,CCN(C(=O)C(C)N1C(=O)/C(=C/c2cccs2)SC1=S)C1CCS(=O)(=O)C1 (stereo not shown),-27.3
3,CCn1c(N)[n+](CC(=O)Nc2ccc(SC(F)F)cc2)c2ccccc21.[Cl-],-78.4
4,CCC(C)n1c(SCC(=O)Nc2cc(C(C)(C)C)nn2-c2ccccc2)nc2ccccc2c1=O (stereo not shown),3.57
5,COc1ccccc1N1CCN(C(=O)CSc2ncccc2-c2nc3ccccc3[nH]2)CC1,-23.7
6,COc1ccc(NC(=O)N2CCN(S(=O)(=O)c3ccc(F)cc3)CC2)c(OC)c1,-6.4
7,COCC(C)NC(=O)CSc1nc2ccccc2n1CCc1ccccc1 (stereo not shown),-8.53
8,O=C(Nc1ccc(Cl)c(Cl)c1)N1CCCCCC1,2.82
9,COc1ccc([N+](=O)[O-])cc1N(CC(O)CN1CCCC1)S(=O)(=O)c1ccc(C)cc1 (stereo not shown),-2.85
10,CCOC(=O)CC(=O)NC1(Cc2ccc(O)cc2)CCCCC1,1.06
11,C[C@H]1CN=C(Nc2ccccc2)N1CCCC1CCCC1,-58.7
12,Cc1cccc(OCC(=O)N(Cc2nnc(-c3ccccc3Cl)o2)C2CC2)c1,-54.2
13,COc1cc(/C=N/NC(=O)COc2ccccc2[N+](=O)[O-])ccc1OC(=O)c1ccco1,-1.29
14,O=C(C1=C[C@@H](c2ccc(C(F)(F)F)cc2)C[C@@H](OCCCCO)O1)N1CCN(Cc2ccc3c(c2)OCO3)CC1,-68.8
15,O=C(O)c1ccc2c(c1)C1C=CCC1C(c1cc3c(cc1Br)OCO3)N2 (stereo not shown),21.2
16,COc1ccc(Cl)cc1N(CC(=O)NC1CC2CCC1C2)S(=O)(=O)c1ccccc1 (stereo not shown),-31.5
17,CN1CCN(CCNC(=O)Nc2ccc(Cl)cc2)CC1,-0.17
18,CSc1ncc(CN2CCCC(C(=O)c3cccc(Cl)c3)C2)cn1 (stereo not shown),-47.1
19,Cl.OCCN1CCN(CC/C=C2/c3ccccc3Sc3ccc(C(F)(F)F)cc32)CC1,-47.1
20,O=C(OCCCOC(=O)c1ccc(O)cc1)c1ccc(O)cc1,-17.3
21,Cc1cccc(N2CCN(C(=O)C3CCC(=O)N(C4CC4)C3)CC2)c1C (stereo not shown),0.967

row,Structure (SMILES),"hERG current change (%, negative = inhibition) at 10uM [%]"
1,Cc1cc(C)nc(-n2nc(C)cc2NC(=O)CNC2CCCCC2)n1,-52.4
2,CN1CCN(c2ccccc2NC(=O)COc2ccccc2)CC1,-48.4
3,CCN(CC)C(=O)C1CCN(Cc2cccc(OCc3ccccc3)c2)CC1.O=C(O)C(=O)O,-39.6
4,Cc1ccc(CNC(=O)C2CC(c3cc(C(F)(F)F)cc(C(F)(F)F)c3)=NO2)o1 (stereo not shown),-12.1
5,CC1(C2CC2)NC(=O)N(CC(=O)Nc2ccc(Cl)c([N+](=O)[O-])c2)C1=O (stereo not shown),-1.15
6,Cc1cc(N2CCN(C)CC2)nc2ccc(NC(=O)CCC(=O)NCCC(C)C)cc12,13.8
7,CCN(CC(=O)NC(c1ccccc1)c1ccccc1)Cc1nc2ccccc2c(=O)[nH]1,-32.4
8,c1ccc2c(c1)NC1(CCCC1)n1c-2nc2ccccc21,-9.46
9,O=C1N(Cc2cccnc2)C[C@@H]2C[C@@H](c3ccc(-c4ccccc4)cc3)N3CCC[C@@]123,-71.3
10,COc1ccc(S(=O)(=O)N(CC(=O)N2CCN(C)CC2)c2ccc(C)cc2)cc1OC,-11
11,CCC(CC)C(=O)Nc1cc([N+](=O)[O-])ccc1F,-2.25
12,CCN1CCN(c2nc(-c3cccs3)nc3ccccc23)CC1,-70.8
13,c1coc(CNc2nc3ccccc3s2)c1,11.1
14,COC(=O)C(c1cc(OC)c(O)c(OC)c1)(N1CCNC(C)C1)C(F)(F)F (stereo not shown),-9.77
15,Cc1c(Cl)c(C(=O)Nc2nc3ccccc3n2CCN2CCCCC2)nn1C,-68.1
16,COc1ccc(OCc2nc3c4c(ncn3n2)-c2ccccc2CC42CCCC2)cc1,6.66
17,Cc1cnc(NC(=O)c2c(-c3ccccc3)noc2C)s1,-2.27
18,Clc1ccc(CN2CCC(c3ccccc3)CC2)cc1,-59.1
19,Cc1ccc(C)c(N2CCN(CCCc3ccccc3)CC2)c1,-59.9
20,Cc1ccc(C(O)Cn2nc(C)cc2C)cc1 (stereo not shown),13.7
21,Cn1c(=O)cc(SCC(=O)N2CCN(C(=O)c3ccco3)CC2)c2ccccc21,-27.4

row,Structure (SMILES),"hERG current change (%, negative = inhibition) at 10uM [%]"
1,CCN(Cc1ccccc1)C1CCN(Cc2ccc(SC)cc2)CC1.O=C(O)C(=O)O,-69.3
2,CN1/C(=C\C=O)C(C)(C)c2ccccc21,12.9
3,COc1cc(NC(=O)C2=C(C)OCCS2)c(Cl)cc1C(=O)NCCN1CCN(C)CC1,-47.1
4,O=C(Cn1cc([N+](=O)[O-])cn1)N1CCN(c2ccccc2)CC1,7.25
5,Cc1cc(C)c(S(=O)(=O)c2ccccc2C)c(OCCN(C)C)n1,-20.2
6,COc1ccc(C(=O)N2CCC(C(=O)c3c(C)cc(C)cc3C)CC2)cc1,-55.3
7,O=C(CN1CCN(S(=O)(=O)c2ccccc2)CC1)Nc1ccc(Cl)c(Cl)c1,-16
8,O=C(C[n+]1cc(Br)cc2ccccc21)c1ccc(F)cc1.[Br-],-41.6
9,CCOC(=O)C1CCCN(Cc2ccc(OCc3ccccc3)c(OC)c2)C1.O=C(O)C(=O)O (stereo not shown),-62.2
10,Cl.Clc1ccc(CN2C3=NCCN3c3ccccc32)cc1Cl,-75.9
11,O=C(CSC1=Nc2ccccc2C2=NC(c3ccccc3)C(=O)N12)NC1CCCCC1 (stereo not shown),-20.1
12,Cc1ccc(-n2ncc(C(=O)Nc3cc(Cl)ccc3C)c2C2CCNCC2)cc1C.Cl,-35.1
13,CC1=CC(C)(C)N(C(=O)CCl)c2ccccc21,-39.7
14,Cc1cccc(C(=O)Nc2ccc(C(=O)/C=C/c3cccs3)cc2)c1,7.48
15,c1ccc(CNc2ncnc3c2cnn3Cc2ccccc2)cc1,-22
16,Cc1cc2cc(CCNC(=O)c3cccc([N+](=O)[O-])c3)c(=O)[nH]c2cc1C,-47.1
17,COC(=O)C1(CC2CC(c3ccccc3)=NO2)CCN(C(=O)OC(C)(C)C)CC1 (stereo not shown),-11.4
18,CC(C)c1ccc(NC(=O)C2C3C=CC4(O3)C2C(=O)N(CCN2CCOCC2)C4C(=O)NC2CCCCC2)cc1 (stereo not shown),15.3
19,O=C(COc1ccccc1Cl)N1CCCC(N2CCN(c3ccc(F)cc3)CC2)C1 (stereo not shown),-65.8
